Our source for the outcome and AC50 values is PubChem BioAssay (EPA / NIEHS).

In experiment [1] the target is Transcription factor E2F1 (Homo sapiens) (UniProt Q01094). Kind of experiment: ATG_E2F_CIS: Attagene CIS-FACTORIAL HepG2 Assay for human E2F Transcription Factor 1 (AID 2282935). To be noted: HepG2 Attagene cis-reporter, E2F reporter RNA transcripts; actives raise or lower the signal. The method, boiled down:
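Measures reporter transcript levels via RT-PCR with capillary electrophoresis detection in HepG2 cells harboring cis-regulated reporter units; 24 h post-dose; bidirectional curve fitting with DMSO as baseline.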

The nature of experiment [2]: ATG_E_Box_CIS: Attagene CIS-FACTORIAL HepG2 Assay for human Enhancer Box (E-box) (AID 2282936). To be noted: HepG2 E-box cis-reporter transcription, actives raise or lower the signal. In short, it runs like this: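 First, HepG2 cells receive multiple cis-regulated reporter constructs by transient transfection. Next, chemicals are applied for 24 h. Finally, reporter mRNA is quantified via RT-PCR and capillary electrophoresis, with DMSO as baseline.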

Experiment [3] is described as follows: ATG_M_61_CIS: Attagene CIS-FACTORIAL HepG2 Assay for M61 Transcription Factor (Internal Marker) (AID 2282937). The note with it: HepG2 Attagene CIS-FACTORIAL M61 internal marker reporter; actives raise or lower the signal. The method, boiled down: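 Using transiently transfected HepG2 liver cells, reporter transcript levels were assessed 24 h post-dosing by RT-PCR and capillary electrophoresis. Changes in either direction were fitted relative to DMSO controls.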

Experiment [4] can be described thus: ATG_EGR_CIS: Attagene CIS-FACTORIAL HepG2 Assay for human Early Growth Response 1 (EGR1) (AID 2282938). The note with it: HepG2 Attagene CIS-FACTORIAL EGR reporter mRNA; actives raise or lower the signal. The method, boiled down: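 Fluorescent capillary-electrophoresis signal of reporter cDNA fragments serves as read-out. HepG2 cells bear transiently transfected cis-promoter reporter units and are exposed 24 h; gain- or loss-of-signal is fitted against DMSO.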

Experiment [5] in a line: ATG_M_19_CIS: Attagene CIS-FACTORIAL HepG2 Assay for M19 Transcription Factor (Internal Marker) (AID 2282939). To be noted: HepG2 Attagene CIS-FACTORIAL M19 internal marker reporter; actives raise or lower the signal. The method, boiled down:
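Readout: fluorescent reporter-transcript fragments by capillary electrophoresis after RT-PCR. Human HepG2 liver cells carried transfected MRTU constructs reporting endogenous transcription-factor activity; exposure 24 h. Gain or loss of signal fitted relative to DMSO.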

Experiment [6] is described as follows: ATG_ERE_CIS: Attagene CIS-FACTORIAL HepG2 Assay for Estrogen Response Element (ERE) (AID 2282940). To be noted: HepG2 ERE cis-reporter, Attagene RNA transcript; actives raise or lower the signal. The method, boiled down:
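Readout: reporter mRNA induction by RT-PCR, FAM-labelled primer extension, HpaI digestion and capillary electrophoresis, 24 h after dosing transfected HepG2 cells. Endogenous transcription factors act on cis-element-regulated reporters. Gain or loss fitted against DMSO.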

Experiment [7] in a line: ATG_Ets_CIS: Attagene CIS-FACTORIAL HepG2 Assay for human Erythroblast Transformation Specific (ETS) (AID 2282941). The note with it: HepG2 ETS cis-reporter transcription, actives raise or lower the signal. In short, it runs like this:
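After transient cis-reporter transfection, HepG2 cells receive test chemical for 24 h. Reporter mRNA levels, measured by RT-PCR and capillary electrophoresis fluorescence, are analysed bidirectionally relative to the DMSO baseline.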

For experiment [8], the target named is Hepatocyte nuclear factor 3-beta (Homo sapiens) (UniProt Q9Y261). As to the kind of experiment: ATG_FoxA2_CIS: Attagene CIS-FACTORIAL HepG2 Assay for human Forkhead box A2 (FOXA2) (AID 2282942). To be noted: HepG2 cis-reporter transcription factor activity, 24 h; actives raise or lower the signal. In short, it runs like this:
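Fluorescence signal of reporter cDNA fragments, separated by capillary electrophoresis, reflects endogenous transcription factor activity in transfected HepG2 after 24 h. Both increases and decreases fitted against DMSO.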

The nature of experiment [9]: ATG_FoxO_CIS: Attagene CIS-FACTORIAL HepG2 Assay for human Forkhead box O (FoxO) (AID 2282943). The note with it: HepG2 Attagene cis-reporter, FoxO element, mRNA; actives raise or lower the signal. In short, it runs like this: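 HepG2 cells transiently transfected with cis-element-driven reporter units report endogenous FoxO activity. After 24 h chemical exposure, reporter mRNA quantified by RT-PCR, fluorescent labeling, HpaI digestion and capillary electrophoresis; bidirectional fit versus DMSO.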

Experiment [10] can be described thus: ATG_GATA_CIS: Attagene CIS-FACTORIAL HepG2 Assay for human GATA Binding Protein (AID 2282944). To be noted: HepG2 GATA cis-element reporter, Attagene multiplex mRNA; actives raise or lower the signal. The method, boiled down: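 Read-out: fluorescent reporter mRNA fragments resolved by capillary electrophoresis after RT-PCR. Human liver HepG2 cells carried transiently transfected cis-regulated reporter constructs; chemicals incubated 24 h; gain or loss of signal fitted relative to DMSO.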

Experiment [11] is described as follows: ATG_GLI_CIS: Attagene CIS-FACTORIAL HepG2 Assay for human Zinc Finger Protein GLI1 (AID 2282945). The note with it: HepG2, Attagene cis-factorial reporter mRNA, GLI element; actives raise or lower the signal. The method, boiled down:
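Transiently transfected HepG2 cells report endogenous transcription factor activity via cis-element-driven reporter units. After 24 h compound exposure, reporter mRNA was measured by RT-PCR with capillary electrophoresis; bidirectional fitting against DMSO baseline.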

The target of experiment [12] is Bile acid receptor (Homo sapiens) (UniProt Q96RI1). As to the kind of experiment: ATG_IR1_CIS: Attagene CIS-FACTORIAL HepG2 Assay for human Nuclear Receptor Subfamily 1 Group H Member 4 (NR1H4), IR1 submotif (AID 2282946). To be noted: IR1 reporter transcription, actives raise or lower the signal. The method, boiled down: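 HepG2 cells transiently transfected with multiple cis-promoter-driven reporter units to measure endogenous transcription factor activity; 24 h exposure. Reporter mRNA read by RT-PCR, FAM labelling, HpaI digestion and capillary electrophoresis. Bidirectional fit versus DMSO.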
Sequence of Bile acid receptor (Homo sapiens) (Q96RI1 whole entry, looked up): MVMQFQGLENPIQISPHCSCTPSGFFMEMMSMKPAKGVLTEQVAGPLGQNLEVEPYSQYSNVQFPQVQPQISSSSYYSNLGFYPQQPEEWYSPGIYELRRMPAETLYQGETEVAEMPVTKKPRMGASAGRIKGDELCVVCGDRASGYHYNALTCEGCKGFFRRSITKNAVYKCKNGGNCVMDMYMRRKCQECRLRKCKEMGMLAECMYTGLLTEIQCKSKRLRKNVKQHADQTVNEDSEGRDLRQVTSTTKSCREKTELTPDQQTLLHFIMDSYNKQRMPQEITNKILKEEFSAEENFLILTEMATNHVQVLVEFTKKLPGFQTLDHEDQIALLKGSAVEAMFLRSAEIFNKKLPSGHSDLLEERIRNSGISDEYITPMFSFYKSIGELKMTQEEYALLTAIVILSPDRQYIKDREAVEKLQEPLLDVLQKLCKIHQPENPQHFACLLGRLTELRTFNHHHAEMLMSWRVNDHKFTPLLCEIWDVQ

The nature of experiment [13]: ATG_ISRE_CIS: Attagene CIS-FACTORIAL HepG2 Assay for human Interferon Regulatory Factor 1 (IRF1) binding to an Interferon-Stimulated Response Element (ISRE) (AID 2282948). To be noted: HepG2 ISRE cis-reporter (Attagene), mRNA transcription readout; actives raise or lower the signal. The method, boiled down: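 Quantitation relies on labelled RT-PCR fragments separated by capillary electrophoresis. Human HepG2 cells bearing cis-promoter reporter constructs were treated 24 h; DMSO served as baseline for bidirectional fitting.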

Experiment [14] is described as follows: ATG_M_32_CIS: Attagene CIS-FACTORIAL HepG2 Assay for M32 Transcription Factor (Internal Marker) (AID 2282949).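 Note: background control marker of the multiplexed CIS panel rather than a real target.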 To be noted: HepG2 Attagene cis-factorial M32 reporter, mRNA; actives raise or lower the signal. The method, boiled down: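 Internal background marker read-out: RT-PCR/capillary electrophoresis fluorescence of reporter transcripts from transiently transfected HepG2 cells after 24 h chemical exposure. Activity fitted bidirectionally relative to DMSO negative control.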

Experiment [15] can be described thus: ATG_M_06_CIS: Attagene CIS-FACTORIAL HepG2 Assay for M06 Transcription Factor (Internal Marker) (AID 2282950). To be noted: HepG2 Attagene CIS-FACTORIAL M06 internal marker reporter; actives raise or lower the signal. The method, boiled down:
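Terse: HepG2, transient MRTU transfection (FuGene 6), 24 h dosing; total RNA, oligo(dT) RT, PCR, FAM label, HpaI cut, capillary electrophoresis; bidirectional fit vs DMSO baseline; background-control endpoint.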

For experiment [16], the target named is Hypoxia-inducible factor 1-alpha (Homo sapiens) (UniProt Q16665). Kind of experiment: ATG_HIF1a_CIS: Attagene CIS-FACTORIAL HepG2 Assay for human Hypoxia Inducible Factor 1 (HIF1A) (AID 2282951). To be noted: HepG2 Attagene cis-factorial HIF1a reporter transcription; actives raise or lower the signal. The method, boiled down:
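Endogenous-TF cis reporter readout, human HepG2 cells, 24 h incubation; mRNA detected via RT-PCR and capillary electrophoresis fluorescence; DMSO-normalised bidirectional fitting.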

The target of experiment [17] is Heat shock factor protein 1 (Homo sapiens) (UniProt Q00613). Kind of experiment: ATG_HSE_CIS: Attagene CIS-FACTORIAL HepG2 Assay for human Heat Shock Transcription Factor 1 (HSE) (AID 2282953). To be noted: HepG2 HSE cis-reporter, Attagene RNA transcription; actives raise or lower the signal. In short, it runs like this: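 Read-out: fluorescence of reporter-specific RT-PCR fragments separated by capillary electrophoresis. HepG2 carrying transfected cis-element reporter units; 24 h dosing; activity fitted in both directions relative to DMSO baseline.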
Sequence of Heat shock factor protein 1 (Homo sapiens) (Q00613 whole entry, looked up, the tested form may be a part): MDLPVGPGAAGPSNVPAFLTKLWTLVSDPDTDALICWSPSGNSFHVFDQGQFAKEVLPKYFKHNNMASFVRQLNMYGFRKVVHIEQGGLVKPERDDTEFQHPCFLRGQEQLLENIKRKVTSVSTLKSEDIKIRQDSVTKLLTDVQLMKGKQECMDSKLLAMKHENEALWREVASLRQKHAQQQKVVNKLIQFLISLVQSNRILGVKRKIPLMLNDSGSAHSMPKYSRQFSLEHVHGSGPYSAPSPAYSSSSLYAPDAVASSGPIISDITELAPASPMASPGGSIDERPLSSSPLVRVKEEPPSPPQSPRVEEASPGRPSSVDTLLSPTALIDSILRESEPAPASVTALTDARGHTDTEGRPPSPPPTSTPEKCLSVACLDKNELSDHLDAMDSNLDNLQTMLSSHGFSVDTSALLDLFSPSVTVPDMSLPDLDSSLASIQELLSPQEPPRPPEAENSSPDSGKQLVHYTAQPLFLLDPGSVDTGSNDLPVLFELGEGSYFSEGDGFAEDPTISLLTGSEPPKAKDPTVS

Experiment [18] can be described thus: ATG_MRE_CIS: Attagene CIS-FACTORIAL HepG2 Assay for human Metal Responsive Element (MRE) (AID 2282954). The note with it: HepG2 MRE cis-reporter transcription, Attagene multiplex; actives raise or lower the signal. In short, it runs like this:
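Fluorescent reporter fragments separated by capillary electrophoresis give mRNA induction for the MRE unit after 24 h treatment of transfected HepG2 cells. Endogenous transcription-factor activity is read; DMSO serves as negative control and baseline.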

“And” between values parts separate entries of the source, which are not always exact repeats. Identical values can stand only once. More than one record can exist for a structure, and the calls need not agree. The source made the active and inactive calls. Rule for the calls: active = hit-call score of the fitted dose curve at least 0.9, where 1 is the maximum; inactive = score below 0.9.

Sequence of Hepatocyte nuclear factor 3-beta (Homo sapiens) (Q9Y261 whole entry, looked up, the tested form may be a part): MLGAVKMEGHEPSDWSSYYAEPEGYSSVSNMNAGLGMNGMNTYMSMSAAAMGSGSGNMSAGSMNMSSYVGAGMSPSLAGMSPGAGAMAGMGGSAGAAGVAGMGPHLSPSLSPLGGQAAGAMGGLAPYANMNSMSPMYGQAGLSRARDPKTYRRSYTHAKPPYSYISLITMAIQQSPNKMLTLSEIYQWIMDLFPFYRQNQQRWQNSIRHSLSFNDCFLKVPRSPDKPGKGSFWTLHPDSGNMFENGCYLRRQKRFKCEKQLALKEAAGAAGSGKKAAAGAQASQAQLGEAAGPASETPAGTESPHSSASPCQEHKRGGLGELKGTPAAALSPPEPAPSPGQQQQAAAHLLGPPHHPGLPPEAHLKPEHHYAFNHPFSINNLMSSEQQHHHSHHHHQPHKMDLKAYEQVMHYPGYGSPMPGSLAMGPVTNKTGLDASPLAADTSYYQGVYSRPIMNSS
Sequence of Hypoxia-inducible factor 1-alpha (Homo sapiens) (Q16665 whole entry, looked up): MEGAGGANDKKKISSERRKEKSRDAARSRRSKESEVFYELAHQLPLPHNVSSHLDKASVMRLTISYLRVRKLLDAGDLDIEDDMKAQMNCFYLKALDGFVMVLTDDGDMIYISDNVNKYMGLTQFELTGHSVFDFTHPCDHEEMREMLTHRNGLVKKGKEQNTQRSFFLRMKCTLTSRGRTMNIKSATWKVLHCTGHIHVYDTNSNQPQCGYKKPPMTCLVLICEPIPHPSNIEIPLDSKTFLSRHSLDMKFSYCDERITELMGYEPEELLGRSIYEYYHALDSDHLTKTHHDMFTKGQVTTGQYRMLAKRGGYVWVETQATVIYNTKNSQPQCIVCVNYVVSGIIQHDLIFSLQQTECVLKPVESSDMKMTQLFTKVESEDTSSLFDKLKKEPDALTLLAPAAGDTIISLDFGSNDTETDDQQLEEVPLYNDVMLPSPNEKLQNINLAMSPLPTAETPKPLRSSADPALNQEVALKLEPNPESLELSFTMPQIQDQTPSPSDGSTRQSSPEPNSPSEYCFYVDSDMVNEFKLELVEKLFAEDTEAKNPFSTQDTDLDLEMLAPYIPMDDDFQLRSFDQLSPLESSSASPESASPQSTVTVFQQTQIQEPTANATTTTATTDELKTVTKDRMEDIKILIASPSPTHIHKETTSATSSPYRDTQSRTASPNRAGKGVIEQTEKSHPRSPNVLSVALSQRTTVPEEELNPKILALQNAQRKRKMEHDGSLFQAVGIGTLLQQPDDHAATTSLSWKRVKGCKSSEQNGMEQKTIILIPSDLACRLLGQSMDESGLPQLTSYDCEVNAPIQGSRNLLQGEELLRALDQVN
Sequence of Transcription factor E2F1 (Homo sapiens) (Q01094 whole entry, looked up): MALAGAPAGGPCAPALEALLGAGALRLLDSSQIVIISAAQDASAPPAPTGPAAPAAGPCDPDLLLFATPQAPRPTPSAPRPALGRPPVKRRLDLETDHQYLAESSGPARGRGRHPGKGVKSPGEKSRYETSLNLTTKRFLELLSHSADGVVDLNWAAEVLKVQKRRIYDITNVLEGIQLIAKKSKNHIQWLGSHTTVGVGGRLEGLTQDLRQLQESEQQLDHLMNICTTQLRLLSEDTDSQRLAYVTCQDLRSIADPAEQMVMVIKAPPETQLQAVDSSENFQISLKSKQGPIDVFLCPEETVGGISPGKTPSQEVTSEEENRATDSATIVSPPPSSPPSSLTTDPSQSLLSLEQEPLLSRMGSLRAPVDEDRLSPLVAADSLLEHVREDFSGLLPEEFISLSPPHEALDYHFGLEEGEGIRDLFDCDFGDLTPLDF

One may read the AC50 as the concentration at which the activity in the assay is half-maximal. Consider `FC(F)(I)C(F)(F)C(F)(F)C(F)(F)C(F)(F)C(F)(F)I`, for which the compound was called inactive in experiment [1], in [2], in experiment [3], in experiment [5], in [8] and in experiment [10]. Also, the result in [11], in [12], in experiment [13], in experiment [14], in [15] and in experiment [16] was inactive. Further, the result in [17] and in experiment [18] was inactive. In addition, the AC50 is 16.4 µM (active) in experiment [4], 19.2 nM (active) in [6], 18.3 µM (active) in experiment [7] and 17.4 µM (active) in [9].

As to `CC1=C(/C=C/C(C)=C/C=C/C(C)=C/C(=O)O)C(C)(C)CCC1`, the outcome in experiment [1], in experiment [2], in [3], in experiment [4], in [5] and in experiment [6] was inactive. Moreover, the compound was classed as inactive in [7], in experiment [8], in experiment [9], in experiment [11], in experiment [14] and in [15]. Also, the AC50 in experiment [4] was 21.5 µM (active); in [6], 112 nM (active); in experiment [9] it was 44.4 µM (active); in experiment [13], 54.4 µM (active) and 106 µM (active); in experiment [17], 50.5 µM (active) and 93 µM (active); in experiment [18] it was 39.7 µM (active) and 55 µM (active).

Turning to `OCCC(F)(F)C(F)(F)C(F)(F)C(F)(F)C(F)(F)C(F)(F)C(F)(F)C(F)(F)F`, the outcome in [1], in [2], in experiment [3], in [5], in experiment [9] and in [10] was inactive. In addition, the compound was classed as inactive in experiment [11], in [13], in [14], in [15] and in [16]. For the same compound, the AC50 in experiment [2] is 261 µM (active); in experiment [4], 26.5 µM (active) and 150 µM (active); in experiment [6] it was 9.11 µM (active) and 8.41 µM (active); in experiment [7] it was 50.7 µM (active) and 150 µM (active); in experiment [8] it was 51.9 µM (active) and 235 µM (active); in experiment [11], 59.2 µM (active). Besides, the AC50 in experiment [13] is 150 µM (active); in experiment [17], 55.7 µM (active) and 234 µM (active); in experiment [18] it was 47.3 µM (active) and 150 µM (active).
